Screens as filed in PubChem.
Compounds with a hit are over-represented: about 10% of the library has one in this group of screens.
BAZ2B inh – qHTS Assay for Inhibitors of BAZ2B; AID 504333, 2011; AlphaScreen BAZ2B-H3K14Ac peptide displacement; 4.4% of 360,000 active; Potency, µM (doses to about 114 µM), usual class: inhibitors; further: nearly all actives have a fitted effect of over 60% in size
Target sequence (Q9UIF8 whole entry, looked up): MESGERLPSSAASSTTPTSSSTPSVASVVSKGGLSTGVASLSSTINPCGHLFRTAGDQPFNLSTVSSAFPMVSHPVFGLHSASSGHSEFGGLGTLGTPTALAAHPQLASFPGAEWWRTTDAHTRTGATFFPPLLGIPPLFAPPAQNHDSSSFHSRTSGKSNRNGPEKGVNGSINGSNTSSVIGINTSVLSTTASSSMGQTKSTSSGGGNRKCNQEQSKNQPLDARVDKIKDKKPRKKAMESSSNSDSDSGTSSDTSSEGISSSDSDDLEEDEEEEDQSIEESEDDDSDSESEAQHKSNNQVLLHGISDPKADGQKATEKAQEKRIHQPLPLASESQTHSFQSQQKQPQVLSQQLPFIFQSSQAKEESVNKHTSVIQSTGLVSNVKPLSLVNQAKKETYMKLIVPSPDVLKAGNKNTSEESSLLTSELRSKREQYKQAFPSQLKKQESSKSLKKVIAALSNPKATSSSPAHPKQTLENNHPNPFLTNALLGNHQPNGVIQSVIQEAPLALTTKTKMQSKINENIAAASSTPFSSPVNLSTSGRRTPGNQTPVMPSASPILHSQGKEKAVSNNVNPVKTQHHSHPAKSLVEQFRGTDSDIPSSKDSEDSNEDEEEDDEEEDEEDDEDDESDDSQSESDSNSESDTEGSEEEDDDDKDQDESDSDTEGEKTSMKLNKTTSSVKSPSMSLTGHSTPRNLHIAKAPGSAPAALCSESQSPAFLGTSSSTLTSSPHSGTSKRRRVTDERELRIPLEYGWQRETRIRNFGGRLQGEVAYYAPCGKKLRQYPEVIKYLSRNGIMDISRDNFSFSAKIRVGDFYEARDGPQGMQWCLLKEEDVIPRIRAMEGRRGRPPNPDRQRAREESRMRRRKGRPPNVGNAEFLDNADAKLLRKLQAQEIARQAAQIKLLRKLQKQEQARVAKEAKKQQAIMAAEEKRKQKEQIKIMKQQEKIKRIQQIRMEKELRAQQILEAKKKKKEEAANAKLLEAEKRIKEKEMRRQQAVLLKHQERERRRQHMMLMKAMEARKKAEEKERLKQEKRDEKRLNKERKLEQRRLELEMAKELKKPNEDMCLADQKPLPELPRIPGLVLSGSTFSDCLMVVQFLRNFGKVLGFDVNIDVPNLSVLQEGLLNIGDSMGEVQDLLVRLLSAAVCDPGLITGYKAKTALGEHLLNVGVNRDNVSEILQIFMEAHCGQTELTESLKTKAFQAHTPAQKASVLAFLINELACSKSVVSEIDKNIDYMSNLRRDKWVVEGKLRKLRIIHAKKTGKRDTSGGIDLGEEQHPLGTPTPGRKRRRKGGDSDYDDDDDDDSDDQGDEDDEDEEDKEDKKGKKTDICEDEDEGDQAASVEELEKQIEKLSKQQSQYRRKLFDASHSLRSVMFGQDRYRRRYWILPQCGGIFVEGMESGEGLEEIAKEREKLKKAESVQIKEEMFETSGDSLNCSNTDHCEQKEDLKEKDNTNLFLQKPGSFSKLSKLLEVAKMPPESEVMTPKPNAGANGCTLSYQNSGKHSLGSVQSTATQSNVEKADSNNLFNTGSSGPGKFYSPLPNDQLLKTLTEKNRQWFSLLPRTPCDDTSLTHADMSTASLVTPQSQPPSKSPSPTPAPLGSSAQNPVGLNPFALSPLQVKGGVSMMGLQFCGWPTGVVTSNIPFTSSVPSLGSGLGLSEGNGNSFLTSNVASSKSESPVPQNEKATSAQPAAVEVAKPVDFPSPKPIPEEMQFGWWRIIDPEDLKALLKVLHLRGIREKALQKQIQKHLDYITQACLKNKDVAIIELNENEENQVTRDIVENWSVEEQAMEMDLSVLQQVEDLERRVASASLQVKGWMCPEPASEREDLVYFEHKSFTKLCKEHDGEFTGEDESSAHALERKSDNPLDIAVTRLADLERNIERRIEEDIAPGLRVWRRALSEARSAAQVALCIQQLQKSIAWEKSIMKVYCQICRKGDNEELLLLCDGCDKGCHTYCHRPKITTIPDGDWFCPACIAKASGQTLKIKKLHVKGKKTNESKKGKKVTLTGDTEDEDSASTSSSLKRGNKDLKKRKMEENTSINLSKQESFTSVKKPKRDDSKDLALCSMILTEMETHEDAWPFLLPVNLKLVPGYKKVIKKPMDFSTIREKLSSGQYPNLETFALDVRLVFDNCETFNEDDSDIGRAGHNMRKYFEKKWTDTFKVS
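BAZ2B 50 nM plus b-H3(5-23)K14Ac 50 nM, PBS pH 7.4/0.01% Tween-20, 30 min RT; compound added (max 110 uM), 30 min RT; streptavidin donor/Ni-chelate acceptor beads 10 ug/mL final, 20 min dark; AlphaScreen read.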
G9a inh – qHTS Assay for Inhibitors of Histone Lysine Methyltransferase G9a. Histone-lysine N-methyltransferase EHMT2 (Homo sapiens), Q96KQ7. G9a H3K9 monomethylation, AlphaScreen, 2 h. Potency, µM (highest dose often 102 µM), most hits filed as inhibitors. 8.8% of 350,000 active. AID 504332, 2011; further: nearly all actives have a fitted effect of over 75% in size
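Signal arises when biotinylated H3K9 peptide, once monomethylated, bridges streptavidin donor and antibody-captured acceptor beads. Enzyme at 20 nM was preincubated 15 min with test compounds; peptide 500 nM and SAM 20 uM then reacted for 2 h.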
HP1b chromo inh – HTS for Inhibitors of HP1-beta Chromodomain Interactions with Methylated Histone Tails. Chromobox protein homolog 1 (Homo sapiens), P83916. AlphaScreen HP1-beta / biotin-H3K9me3 peptide binding. Potency, µM (highest dose often 114 µM), most hits filed as inhibitors. 0.56% of 390,000 active. AID 540317, 2011; further: nearly all actives have a fitted effect of over 70% in size
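AlphaScreen: HP1-beta (50 nM) preformed 30 min with biotin-H3(1-18)K9me3 peptide (50 nM) in PBS pH 7.4, 0.01% Tween-20. Compound added for 30 min at RT, then streptavidin donor/nickel chelate acceptor beads (10 ug/mL) for 30 min.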
JMJD2A Tudor inh – qHTS Assay for Inhibitors of JMJD2A-Tudor Domain | Lysine-specific demethylase 4A (Homo sapiens), O75164 | AlphaScreen JMJD2A-Tudor / H3K4me3 peptide binding | Potency, µM (titrated, usually from 114 µM), most hits filed as inhibitors | 4.4% of 390,000 active | AID 504339, 2011; further: nearly all actives have a fitted effect of over 50% in size
L3MBTL1 inh – qHTS Assay for the Inhibitors of L3MBTL1; Lethal(3)malignant brain tumor-like protein 1 (Homo sapiens), Q9Y468; AlphaScreen L3MBTL1–H3K9me1 peptide binding; Potency, µM (doses to about 57.1 µM), hits mostly inhibitors; 0.66% of 230,000 active; AID 485360, 2010; further: nearly all actives have a fitted effect of over 60% in size
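L3MBTL1 50 nM + b-AHA-H3(1-15)K9me1 75 nM, 30 min RT; compound added, 30 min RT; streptavidin donor/Ni-chelate acceptor beads 10 ug/mL each final, 30 min RT dark; AlphaScreen read.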
GLS inh – qHTS for Inhibitors of Glutaminase (GLS); Glutaminase kidney isoform, mitochondrial (Homo sapiens), O94925; GLS enzymatic activity, qHTS titration; Potency, µM (top dose mostly 45.5 µM), most hits filed as inhibitors; 0.21% of 410,000 active
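hKGA in 45 mM KH2PO4 pH 8.2, 0.02% Tween-20 with pin-transferred compounds; 1 mM L-glutamine (stock) plus glutamate oxidase/HRP/Amplex Red coupling added. Fluorescence read initially and after 30 min at RT.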
Hits are given with their value; 0 = inactive; ? = inconclusive; - = no result given; ! = a repeat was not active; [ ] = dose if it differs, or a comment. The call rests on the fitted dose curve; in most records, active means well fitted curve in the direction sought with a large enough effect; inconclusive means small, poorly fitted or top-dose-only effect, or another doubt; inactive means no such curve, though single readings can be large; an effect the other way counts as inactive or inconclusive.

SMILES	BAZ2B inh	G9a inh	HP1b chromo inh	JMJD2A Tudor inh	L3MBTL1 inh	GLS inh
CCCCNC(=O)CCC(=O)NNc1nc2ccccc2c2nc(C)nn12	0	25µM!	0	0	0	0
COc1ccc(C(=O)N2CCCC(C(=O)O)C2)c2ccccc12 (stereo not given)	0	44.7µM	0	0	-	0
COc1ccc(C(C#N)N2N=C(C)CC2c2ccccc2)cc1 (stereo not given)	0	45µM	0	0	-	0
CCCc1cc(=O)[nH]c(SCC(=O)c2cc(C)n(C)c2C)n1	0	50µM	0	0	-	0
CCOC(=O)C1=C(C)OC(N)=C(C#N)C1c1ccc(C)o1 (stereo not given)	0	?	0	0	-	0
Cc1ccc(-c2c(CN3CCN(c4cc(Cl)ccc4C)CC3)csc2C)cc1	?	0	0	0	-	0
Cc1oc(-c2ccc(C(=O)NCc3ccc(Cl)cc3)cc2)nc1CS(=O)(=O)c1ccccc1	0	?	0	0	-	0
O=C1CCc2cc(S(=O)(=O)Nc3cccc(C(F)(F)F)c3)ccc2N1	-	-	-	0	-	-
Cc1ccc(-n2c(SCc3cc(=O)n4ccsc4n3)nnc2-c2cccnc2)c(C)c1	56.2µM	?	0	0	?	0
O=C(N/N=C/c1sc(=O)n(Cc2ccc(Br)cc2)c1Cl)c1ccco1	89.1µM	0[0.0925 µM]	0	?	-	0
O=C(N/N=C/c1ccc(N2CCCC2)c([N+](=O)[O-])c1)c1cccnc1	?	?	0	0	0[11.4 µM]	0
COc1ccc2[nH]c(O)c(N=NC(=O)c3ccc(NS(=O)(=O)c4cccs4)cc3)c2c1	50µM	0[12.7 µM]	0	?	0	0
O=C(NC1CCCCC1)N1CCC(n2cnc3ccccc32)CC1	?	56µM	0	56µM	0	0
COc1cccc(C(=O)N2CCC(N3CC(C)OC(C)C3)CC2)c1 (stereo not given)	50.1µM	2.82µM	?	6.31µM	0	0
COc1ccc(CCN(C)CC(=O)Nc2cc(C)nc3ccccc23)cc1OC	22µM	4.5µM	22µM	0.79µM	-	0
C#CCOCCOCCOCCNc1nc(N2CCN(C(=O)[C@H](CCCCN)n3cc(CN)nn3)CC2)nc(N2CCN(C(=O)[C@H](CCCN=C(N)N)n3cc(C(N)[C@H](C)CC)nn3)CC2)n1 (stereo not given in full)	-	-	0	79.4µM	0	0
O=C(N/N=C1\CC2CC=CC12)c1ccccc1Cl (stereo not given)	0	0	0	0	0	0
CC(=O)c1cccc(NC(=O)Cn2nc(C)n3cccc3c2=O)c1	0	0	0	0	-	0
CCOc1ccc(C2C(=O)N(C3CCCCCC3)CC(=O)N2CCc2ccc(Cl)cc2)cc1OC (stereo not given)	0	0	0	0	-	0
O=[N+]([O-])c1cc(Cl)cc(/C=N/NC(=S)Nc2ccc(S(=O)(=O)N3CCOCC3)cc2)c1O	2.8µM	16µM	22µM	0[11.4 µM]	3.5µM	0
O=Cc1cn(CCC(=O)O)nc1-c1cccc(Cl)c1	0	0	0	0	0[11.4 µM]	0
Cc1ccc(-n2c(C)nn(-c3ncc(C(F)(F)F)cc3Cl)c2=O)cc1	0	0	0	0	-	0
CCOc1ccccc1OCCCCn1c(-c2ccc(Cl)cc2)nc2ccccc2c1=O	0	0	0	0	-	0
O=C(NCc1ccc(F)cc1)c1cc2c(=O)n3ccccc3nc2s1	0	0	0	0	-	0
CC1=C(C(=O)Nc2ccccc2)C(c2ccncc2)C(C#N)=C(SCC(=O)NC2CC2)N1 (stereo not given)	0	28µM	0	0	0	0
SMILES	BAZ2B inh	G9a inh	HP1b chromo inh	JMJD2A Tudor inh	L3MBTL1 inh	GLS inh
Cc1cccc(N2CCN(C(=O)c3ccc4nc[nH]c4c3)CC2)c1C	0	?	0	0	0	0
O=C(c1ccco1)N1CCN(C(=O)c2ccc(Cn3cc(Br)cn3)o2)CC1	0	50µM	0	0	-	0
O=C(NCc1cccc(F)c1)c1ccc2nc(N3CCCCC3)sc2c1	0	0	0	0	-	0
COc1cc(CN(C)Cc2ccccc2)cc(OC)c1O	0	8.9µM	0	0	-	0
CCn1c(SCC(=O)c2cc(C)ccc2C)nc2cc(S(=O)(=O)N3CCOCC3)ccc21	0	25.1µM	0	0	0	0
O=c1cc(O)n(-c2ccc(F)cc2)c(=S)[nH]1	0	31.6µM	0	0	-	0
COc1ccccc1C(=O)Nc1nnc(SCc2cc(=O)n3ccc(C)cc3n2)s1	0	0	0	0	-	0
CCOc1ccc(-c2cc3c(=O)n(CC(=O)Nc4cc(F)ccc4C)ccn3n2)cc1	0	0[12.7 µM]	0	0	-	0
O=C(NCCSCc1ccccc1Cl)C1CCN(S(=O)(=O)Cc2ccccc2)CC1	0	?	0	0	-	0
CN(C)c1ccc(N=Nc2cccc3ccoc23)cc1	5.6µM	6.3µM	18µM	25µM	10µM	0
COc1cccc(N(CC(=O)N2CCC(C)CC2)S(=O)(=O)c2ccc(C)cc2)c1	0	0	0	0	-	0
COc1cc(C)ccc1OCCCOc1cc(C)ccc1Cl	-	-	0	0	-	0
NCCNc1cccc2ccccc12	-	?	-	-	-	0
CC[N+]1(CC)CCC(=C(c2ccccc2)c2ccccc2)C1C (stereo not given)	-	-	-	-	-	0
CNC(=O)Nc1ccc2snnc2c1	0	50µM	0	0	-	0
CCN(CC)CCN1C(=O)c2oc3ccccc3c(=O)c2C1c1cccc(Br)c1 (stereo not given)	0	50µM	0	0	0	0
CC(=O)c1c(C)n(-c2cccc(Cl)c2)c2ccc(O)cc12	0	35µM	0	0	-	0
Cc1ccc(C)c(NC(=O)CN2CCCN(Cc3cccc(Cl)c3)S2(=O)=O)c1	0	0	0	0	-	0
CN(C)CCCNc1cc(N2CCN(C3CCCCC3)CC2)c2noc3c2c1C(=O)c1ccccc1-3	20µM	?	?	35.5µM	-	0
CC(=O)N1CCC(=NNS(=O)(=O)c2ccc(C)c([N+](=O)[O-])c2)CC1	0	11.2µM	0	0	-	0
CC1=[N+](C)c2c(ccc3cccnc23)C1(C)C	40µM	3.2µM	?	25µM	?	?
COc1ccc2nc3cccc(OC)c3nc2c1	?	22µM	0	0	-	0
COC(=O)NCC(c1cccnc1)N1CCOCC1 (stereo not given)	0	?	0	0	0	0
CCN(c1ccccc1)S(=O)(=O)c1ccc(OC)c(NC(=O)c2cc(Cl)ccn2)c1	0	56µM	0	0	0	0
